Reference: PubChem BioAssay (NCATS)
Results filed as inconclusive are left out. Active and inactive are the calls of the source. Calls follow the shape of the dose curve; as a rule, active = well fitted curve in the direction sought with a large enough effect; inconclusive = small, poorly fitted or top-dose-only effect, or another doubt; inactive = no such curve, though single readings can be large; an effect the other way counts as inactive or inconclusive.

How the values were obtained:
[1] = OV-KATE Cancer Cell Toxicity qHTS against the NCATS CANVASS Library (AID 1347345)
Summary of the method: (§1)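 Cells were seeded at 1000 per well, allowed 4 h at 37 degrees C/5% CO2, then pin-treated with an 11-point compound series. After 72 h, viability was read as CellTiter-Glo luminescence following 15min at room temperature.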

[2] = HPAF-II Cancer Cell Toxicity qHTS against the NCATS CANVASS Library (AID 1347346); also: series mostly up to about 38 µM; nearly all actives have a fitted effect of over 55% in size
Summary of the method: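 HPAF-II cells were seeded at 1000 cells/well, allowed to settle for 4 h at 37 degrees C, then exposed to compounds in an 11-point series for 72 h. Viability was read by CellTiter-Glo luminescence.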

[3] = UWB1.289 Cancer Cell Toxicity qHTS against the NCATS CANVASS Library (AID 1347347); also: nearly all actives have a fitted effect of over 60% in size
Summary of the method: as §1

[4] = OV-SAHO Cancer Cell Toxicity qHTS against the NCATS CANVASS Library (AID 1347348); also: series mostly up to about 38 µM; nearly all actives have a fitted effect of over 55% in size
Summary of the method: as §1

[5] = Panc-1005 Cancer Cell Toxicity qHTS against the NCATS CANVASS Library (AID 1347349); also: series mostly up to about 38 µM; nearly all actives have a fitted effect of over 60% in size
Summary of the method: as §1

[6] = SW1088 Cancer Cell Toxicity qHTS against the NCATS CANVASS Library (AID 1347350); also: nearly all actives have a fitted effect of over 75% in size
Summary of the method: as §1

[7] = U-118MG Cancer Cell Toxicity qHTS against the NCATS CANVASS Library (AID 1347351)
Summary of the method: as §1

[8] = A2780 Cisplatin Sensitive Ovarian Cancer Cell Toxicity qHTS against the NCATS CANVASS Library (AID 1347353); also: nearly all actives have a fitted effect of over 60% in size
Summary of the method: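 A2780 cisplatin-sensitive cells (750 per well) were seeded, left 4 h at 37 °C, then pin-dosed in an 11-point series. After 72 h at 37 °C/5% CO2, viability was measured as ATPLite luminescence.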

[9] = HEK293 24hr Apoptosis Induction qHTS against the NCATS CANVASS Library (AID 1347359)
Summary of the method: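 HEK293 cells, 500 per well, exposed to an 11-point compound series for 24 hours at 37 degrees C. Caspase 3/7 activity read by Caspase-Glo luminescence (DEVD substrate) after 15 min at room temperature.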

[10] = KB-8-5-11 Cancer Cell Toxicity qHTS against the NCATS CANVASS Library (AID 1347364); also: nearly all actives have a fitted effect of over 75% in size
Summary of the method: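 KB-8-5-11 cells (500/well) in DMEM + 10% FBS were exposed to compounds in an 11-point qHTS series for 72 hr at 37C, 5% CO2. Viability was read by CellTiter-Glo luminescence.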

[11] = biological target: Nuclear receptor subfamily 1 group I member 3 (Homo sapiens) (UniProt Q14994); experiment: qHTS for Constitutive Androstane Receptor (CAR) Antagonist screened against the NCATS CANVASS Library (AID 1347372);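 also: cells stimulated with 50 nM CITCO agonist so inhibition reflects antagonism; series mostly up to about 46 µM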
Summary of the method: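 HepG2 cells stably carrying hCAR and CYP2B6-2.2kb luciferase reporter, 2500 cells/well, compound with 50 nM CITCO agonist for 24hr at 37C. ONE-Glo luminescence measured CAR activity; CellTiter-Fluor read viability.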

[12] = qHTS for Hypoxia signaling pathway (HIF-1) antagonists against the NCATS CANVASS Library (AID 1347374);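 also: HRE-bla ME-180 cells stimulated with cobalt chloride to stabilize HIF-1alpha; series mostly up to about 38 µM; nearly all actives have a fitted effect of over 60% in size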
Summary of the method: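 HRE-bla ME-180 cells (2,000/well, 0.5% dialyzed FBS) were pre-incubated 5 h, then given an 11-point compound series plus CoCl2 (60 uM solution as added) for 17 h at 37C. CCF4 β-lactamase read (ex 405, em 460/530 nm) after 2 h at RT.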

[13] = qHTS for Hypoxia signaling pathway (HIF-1) agonists against the NCATS CANVASS Library (AID 1347375)
Summary of the method: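 HRE-bla ME-180 cells (beta-lactamase reporter under hypoxia responsive element) in 0.5% dialyzed FBS medium, 5 h at 37C, then compound 17 h, 11-point qHTS series. CCF4-AM FRET substrate 2 h RT; 460/530 nm emission read.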

[14] = DH5-alpha competent E. coli microbial cell viability qHTS against the NCATS CANVASS Library (AID 1347377); conditions: outcome: dose series up to 46.1 µM unless noted
Summary of the method: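 DH5-alpha E. coli suspension (0.9 OD culture diluted to 0.2 OD) exposed to compounds in an 11-point series, overnight at 37C, 5% CO2. Viability read as ATP by BacTiter-Glo luminescence after 20 min at room temperature.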

[15] = Cytotoxicity qHTS for assessment of Hepg2 cells membrane integrity screened against the NCATS CANVASS Library (AID 1347387)
Summary of the method: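 HepG2 cells (2000/well) attached overnight at 37C, then received compounds in an 11-point series at 0.59 nM - 46 uM final for 5 hr. LDH release was detected fluorometrically (ex 560/em 590 nm) with CytoTox-ONE reagent after 10 min at room temperature.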

[16] = qHTS for activators of Nrf2/ARE signaling pathway screened against the NCATS CANVASS Library (AID 1347391); also: nearly all actives have a fitted effect of over 60% in size
Summary of the method: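 ARE-bla HepG2 beta-lactamase reporter cells, 2000 cells/well, were preincubated 5 h, then exposed to compounds (11-point series) for 16 h at 37C. CCF4 fluorescence (ex 405, em 460/530 nm) after 2 h at room temperature.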

[17] = qHTS for activators of dead-cell proteases activity screened against the NCATS CANVASS Library (AID 1347392);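 also: luminescence from protease leaking out of membrane-damaged cells cleaving impermeant substrate; rising signal means more cytotoxicity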
Summary of the method: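 HepG2 cells, 2000/well, attached 18 h at 37C, then exposed to compounds (11-point qHTS) for 5 h. Dead-cell protease release read as luminescence from cell-impermeant AAF-aminoluciferin substrate after 15 min at room temperature.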

[18] = qHTS for inhibitors of ER calcium dysfunction: SERCaMP assay screened against the NCATS CANVASS Library (AID 1347393); also: nearly all actives have a fitted effect of over 40% in size; also: potency is read from the fitted curve at half-maximal effect
Summary of the method: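 SH-SY5Y GLuc-SERCaMP, 1000 cells/well, 4 h attach; cpd 16 h, 37C/5% CO2; thapsigargin (added as 6x 600 nM) 4 h; coelenterazine; luminescence. Reduced reporter release = ER Ca stabilization.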

[19] = test system: NAD(P)H diaphorase (Clostridium kluyveri); experiment: Diaphorse counterscreen qHTS: Assay Interference Panel against the NCATS CANVASS Library (AID 1347362)
Summary of the method: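 Clostridium kluyveri diaphorase in PBS + 0.01% Tween-20 preincubated 15 min with compounds. Resazurin and NADH then added for 5 min at room temperature in the dark; resorufin fluorescence read (ex 525, em 598).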

[20] = biological target: Luciferin 4-monooxygenase (Photinus pyralis) (UniProt P08659); experiment: Firefly luciferase counterscreen qHTS: Assay Interference Panel against the NCATS CANVASS Library (AID 1347363); also: series mostly up to about 57 µM
Summary of the method: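 Purified P. pyralis luciferase (0.04 ug/mL, 4x reagent) added to Tris-acetate buffer with 0.013 mM D-luciferin, 0.013 mM ATP and 13.3 mM Mg-acetate; compounds preincubated 15 min, then luminescence read after 5 min, RT.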

Measured: Potency

Sequence of Nuclear receptor subfamily 1 group I member 3 (Homo sapiens) (Q14994 whole entry, looked up): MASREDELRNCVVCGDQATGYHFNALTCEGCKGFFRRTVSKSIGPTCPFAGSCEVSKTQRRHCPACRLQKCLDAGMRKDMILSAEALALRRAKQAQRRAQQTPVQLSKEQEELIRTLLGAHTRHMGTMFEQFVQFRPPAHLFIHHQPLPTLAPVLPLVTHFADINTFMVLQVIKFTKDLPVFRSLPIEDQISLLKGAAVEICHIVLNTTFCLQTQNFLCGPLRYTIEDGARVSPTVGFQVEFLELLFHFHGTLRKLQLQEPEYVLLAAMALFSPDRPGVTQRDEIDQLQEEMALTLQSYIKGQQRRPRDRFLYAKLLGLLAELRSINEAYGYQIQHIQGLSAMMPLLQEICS
Sequence of Luciferin 4-monooxygenase (Photinus pyralis) (P08659 whole entry, looked up): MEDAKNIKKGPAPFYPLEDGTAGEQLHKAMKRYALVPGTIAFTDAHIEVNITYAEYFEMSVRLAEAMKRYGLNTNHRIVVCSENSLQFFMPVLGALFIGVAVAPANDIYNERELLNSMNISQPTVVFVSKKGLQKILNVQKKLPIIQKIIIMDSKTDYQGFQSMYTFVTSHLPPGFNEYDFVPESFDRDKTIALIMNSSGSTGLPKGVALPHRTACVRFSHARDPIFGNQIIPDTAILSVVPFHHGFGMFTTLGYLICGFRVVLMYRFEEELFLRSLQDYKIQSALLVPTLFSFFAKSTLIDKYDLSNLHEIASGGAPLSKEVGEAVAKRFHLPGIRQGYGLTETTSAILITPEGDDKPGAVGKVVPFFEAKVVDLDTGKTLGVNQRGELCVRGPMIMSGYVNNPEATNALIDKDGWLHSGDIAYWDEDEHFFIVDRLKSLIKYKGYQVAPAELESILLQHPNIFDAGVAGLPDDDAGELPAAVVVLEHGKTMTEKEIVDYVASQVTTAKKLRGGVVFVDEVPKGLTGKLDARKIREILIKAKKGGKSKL

C=C1[C@@]2(C)CC3C4(C)CCC(O)C(C)(C)C4CCC3(C)[C@]1(C(=O)OC)C(=O)C(C)(O)C2=O (stereo partly specified)
inactive: [1] | [2] | [3] | [4] | [5] | [6] | [7] | [8] | [9] | [10] | [11] | [12] | [13] | [14] | [15] | [16] | [17]
active: [18] 8.6 µM

C=C[C@]1(C)CC[C@@H]([C@H](C)C(=O)CC=C(C)C)O1
inactive: [1] | [2] | [3] | [4] | [5] | [6] | [7] | [8] | [9] | [19] | [20] | [10] | [12] | [13] | [14] | [15] | [16] | [17]

COc1ccc([C@@H]2c3cc4c(cc3C(=O)C(C)C2C)OCO4)cc1OC (stereo partly specified)
inactive: [1] | [2] | [3] | [4] | [5] | [6] | [7] | [8] | [9] | [19] | [20] | [12] | [14] | [15]
active: [18] 7.67 µM

CN1CC[C@@]23c4ccccc4N[C@@H]1[C@@]21CCN(C)[C@@H]3Nc2ccccc21
inactive: [1] | [2] | [3] | [4] | [5] | [6] | [7] | [8] | [9] | [20] | [10] | [11] | [14] | [15] | [16] | [17]

COc1cc2ccc(=O)oc2c(O)c1O[C@@H]1O[C@H](CO)[C@@H](O)[C@H](O)[C@H]1O
inactive: [1] | [2] | [3] | [6] | [7] | [8] | [9] | [19] | [10] | [11] | [12] | [14] | [16]

C[C@@]12C[C@@H](C[C@@H]3C(=O)O[C@@H](c4ccoc4)[C@H](OC(=O)c4ccccc4)[C@@H]31)OC2=O
inactive: [1] | [2] | [3] | [4] | [5] | [6] | [7] | [8] | [9] | [10] | [11] | [12] | [13] | [14] | [16] | [17] | [18]

C[C@@]12CCC[C@@](C)(C(=O)O)[C@H]1C[C@@H](O)[C@@]13C[C@@H](CC[C@@H]21)[C@](C)(O)C3
inactive: [1] | [2] | [3] | [4] | [5] | [6] | [7] | [8] | [9] | [19] | [10] | [11] | [12] | [13] | [14] | [15] | [16] | [17] | [18]

O=C1OC(CCO)c2cccc(O)c21 (stereo unspecified)
inactive: [1] | [2] | [3] | [4] | [5] | [6] | [7] | [8] | [9] | [19] | [10] | [11] | [12] | [14] | [15] | [16] | [17] | [18]

CN1CC[C@]23c4ccccc4N[C@H]1[C@]21CCN(C)[C@H]3Nc2ccccc21
inactive: [1] | [2] | [3] | [4] | [5] | [6] | [7] | [8] | [20] | [10] | [11] | [14] | [15] | [16] | [17] | [18]

Cc1cc(O)cc2c1C(=O)c1c(O)cc(O)cc1C2=O
inactive: [1] | [2] | [3] | [4] | [5] | [6] | [7] | [8] | [19] | [20] | [10] | [12] | [14] | [16] | [17] | [18]

C[C@@]12CCC[C@@](C)(C(=O)O)[C@H]1CC[C@@]13C[C@@H](CC[C@H]12)[C@](C)(O)C3
inactive: [1] | [2] | [3] | [4] | [5] | [6] | [7] | [8] | [9] | [19] | [10] | [11] | [12] | [13] | [14] | [15] | [18]

O=C1CC(c2ccc(O)cc2)Oc2cc(O)ccc21 (stereo unspecified)
active: [18] 30.5 µM
inactive: [1] | [2] | [4] | [5] | [6] | [7] | [9] | [19] | [10] | [11] | [12] | [13] | [14] | [15] | [17]

CO[C@@H](C[C@@H](C)[C@@H](O)/C=C/C=C/CNC(=O)C(C)(C)[C@H](O)\C(C)=C/C=C\C=C\Cc1cnco1)[C@]1(O)[C@@H](C)C(=O)N(C)[C@@]12COC2=O
inactive: [1] | [2] | [3] | [4] | [5] | [6] | [7] | [8] | [9] | [19] | [20] | [10] | [12] | [14] | [15] | [16] | [18]
